Measurements as given in ChEMBL document CHEMBL1157539, “Thousands of chemical starting points for antimalarial lead identification” (Nature, 2010).
Values joined by “and” are separate entries in the source; they are usually repeats but may differ in a detail not shown here. Equal values may be shown once. Whole data set: some 13,000 compounds, median “IFI” near 4, cut for the highest 2% near 17. This is one part of a sample in which the highest values are shown more often than they occur.

Assay: GSK_TCMDC: Inhibition Frequency Index (IFI). The number of non-kinase HTS assays where a compound showed > 50 % inhibition, expressed as a percentage of the number of such assays in which the compound was tested
Type: functional

SMILES	IFI
COC(=O)c1ccc(CC(C)NCC(O)c2cccc(OCc3ccccc3)c2)cc1 (stereo not given)	5.76%
CN1CC=C(c2c[nH]c3ccc(Sc4ccccc4)cc23)CC1	3.7%
CCOC(=O)c1c(CN2CCN(C)CC2)n(Cc2ccccc2)c2cc(Br)c(O)cc12	5.56%
CC(Cc1ccc(NC(=O)CCNCc2ccccc2)cc1)NCCc1cccc(Cl)c1 (stereo not given)	32.4%
COC(C(=O)OCCC1CCCN1C)(c1ccccc1)c1ccccc1 (stereo not given)	2.19%
CCCCCCCCNCC(O)c1ccc(Cl)c(Cl)c1 (stereo not given)	11.1%
O=C(c1cc(C(F)(F)F)cc(C(F)(F)F)c1)N1CCC(CCN2CCC3(CC2)C(=O)NCN3c2ccccc2)CC1Cc1ccc(Cl)c(Cl)c1 (stereo not given)	20%
CC(=O)C1(c2ccccc2)CCN(CCC(NC(=O)c2cc(C(F)(F)F)cc(C(F)(F)F)c2)c2ccc(Cl)c(Cl)c2)CC1 (stereo not given)	1.45%
Cc1cc(NC(=O)[C@@H](Nc2ccc(C#N)c3ccccc23)C2CCCCC2)ccc1F	3.85%
CNCCCCCCOc1ccc(CC(C)NCC(O)c2cccc(C(F)(F)F)c2)cc1 (stereo not given)	7.8%
O=C1Nc2cccc3c2C1(CCCCN1CC=C(c2c[nH]c4ncccc24)CC1)CCC3 (stereo not given)	4.41%
O=C(NCc1ccc(S(=O)(=O)N2CCC(CN3CCC(c4c[nH]c5ccccc45)CC3)CC2)s1)c1ccccc1	6.85%
CC(=O)N(Cc1cccc(-c2cccc(CNCc3ccc4c(c3)OCO4)c2)c1)C1CCN(Cc2ccccc2)CC1	4.51%
CN(c1cc(NC(=O)c2cccs2)ccn1)C1CCN(Cc2ccccc2)CC1	2.78%
CNCCCN(C)C(=O)Oc1c(Br)c(C)nc(C)c1-c1ccc(Oc2ccc(OC(F)(F)F)cc2)cc1	7.41%
CCCCCCC(C)(C)c1cc(O)c2c3c(c(=O)oc2c1)CCN(Cc1ccccc1)C3	2.22%
O=C1NCN(c2ccc(O)cc2)C12CCN(CCCC(c1ccc(F)cc1)c1ccc(F)cc1)CC2	4.32%
CC(Cc1ccc(OCCCCOc2ccccc2)cc1)NCCCN1CCOCC1 (stereo not given)	30.1%
CCC1(C)N=C(N)N=C(N)N1c1ccc(Cl)cc1 (stereo not given)	0%
COc1ccc(C=CC(=O)NC2CCC(CN3CCC(c4c[nH]c5ccccc45)CC3)CC2)cc1 (stereo not given)	7.19% and 5.04%
O=C(NC1CCC(CN2CCC(c3c[nH]c4ccccc34)CC2)CC1)c1cc2cccc([N+](=O)[O-])c2[nH]1 (stereo not given)	3.65%
COC(C(=O)OCCC1CCCN1C)(c1ccccc1)C1CCCCC1 (stereo not given)	1.45%
c1ccc(C(OCCC2CCN(Cc3cccc4cccnc34)CC2)c2ccccc2)cc1	3.1%
CC1CN=C(Nc2ncc(Cl)cc2Cl)N1 (stereo not given)	0.7%
Cn1nc(C(F)(F)F)cc1-c1ccc(C(=O)NC2CCC(CN3CCC(c4c[nH]c5ccccc45)CC3)CC2)s1 (stereo not given)	6.16%

SMILES	IFI
Cc1ccc(CC(C)NC[C@H](O)c2cccc(Cl)c2)cc1 (stereo not given in full)	4.38% and 0.72%
O=C(/C=C/c1ccccc1Cl)NC1CCC(CN2C3CCC2CC(c2c[nH]c4ccccc24)C3)CC1 (stereo not given)	6.38%
O=C(Nc1ccc(Cl)c(Cl)c1)N1CCC(CN2CCC(c3c[nH]c4ccccc34)CC2)CC1	4.23%
CC(Cc1ccc(OCCCCOc2ccccc2)cc1)NCCc1ccccc1Cl (stereo not given)	28%
O=C1c2ccccc2CCC1CCN1CC=C(c2c[nH]c3ccccc23)CC1 (stereo not given)	2.92%
COc1ccc(C2CNCc3c2cc(OC)c(OC)c3Cl)cc1 (stereo not given)	2.94%
CC(Cc1ccc(OCc2ccc(CCN(C)C)cc2)cc1)NCCc1cccc(Cl)c1 (stereo not given)	5.84%
CC(Cc1ccc(OCc2ccccc2)cc1)NCC(O)c1cccc(Cl)c1 (stereo not given)	15.6%
CN(C)CCc1c[nH]c2ccc(C(=O)Nc3ccc(-c4ccncc4)cc3)cc12	5.19%
O=C(C=Cc1ccc(F)c(Br)c1)N1CCC(CN2CCC(c3c[nH]c4ccccc34)CC2)CC1	6.62%
COc1cccc(O)c1CNCC(O)c1cccc(C(F)(F)F)c1 (stereo not given)	0.78%
Cc1nc(C)c(-c2ccc(Oc3ccc(OC(F)(F)F)cc3)cc2)c(OC(=O)N(CCNC(C)C)C(C)C)c1Br	18%
CC(Cc1ccc(Oc2ccc(Cl)cc2)cc1)NCC(O)c1cccc(Cl)c1 (stereo not given)	7.3%
CC(C)CNCc1ccc(-c2cccc(CN(C(=O)CCC3CCCC3)C3CCN(Cc4ccccc4)CC3)c2)cc1	9.29%
CCCCCOc1ccc(CC(C)NCC(O)c2cccc(Cl)c2)cc1 (stereo not given)	4.86%
C[C@H](Cc1ccc(OCCCCCCOc2ccccc2)cc1)NC[C@@H](O)c1cc(Br)no1	13.5%
CCCCCc1cc(O)c2c(c1)OC(C)(C)CC2C1=CCN(Cc2ccccc2)CC1 (stereo not given)	2.86%
COc1ccc(F)cc1-c1csc(N(c2ccc(F)cc2)C2CCNCC2)n1	14.4%
COc1ccc(N(c2nc(-c3cc(Cl)ccc3Cl)cs2)C2CCNCC2)cc1	23.1%
O=C(/C=C/c1ccccc1Cl)NC1CCC(CN2CCC(c3c[nH]c4ccccc34)CC2)CC1 (stereo not given)	5.04% and 6.94%
CN1C2CCC1c1cc(NC(=O)c3cc(-c4ccc(Cl)cc4)cs3)ccc12 (stereo not given)	13.3%
CC(Cc1ccc(OCCOc2ccccc2)cc1)NCC(O)c1cccc(C(F)(F)F)c1 (stereo not given)	2.9%
O=C(Nc1cc(C(F)(F)F)cc(C(F)(F)F)c1)c1cc(Cl)ccc1O	33.3%
CC(Cc1ccc(OCCCCOc2ccccc2)cc1)NCCCc1nc2ccccc2[nH]1 (stereo not given)	33.3%
C[C@H](Cc1ccc(OCCCCCCOc2ccccc2)cc1)NC[C@H](O)c1cccc(Cl)c1	7.64%

SMILES	IFI
O=C(NCc1ccccc1)c1nn(CCCN2CCC3(CC2)C(=O)NCN3c2ccccc2)cc1-c1ccc(Cl)c(Cl)c1	24.3%
O=C(Nc1ccccc1C(F)(F)F)NC1CCC(CN2CCC(c3c[nH]c4ccccc34)CC2)CC1 (stereo not given)	4.29% and 2.14%
COc1cc(NC(=O)c2nn(CCCN3CCC4(CC3)C(=O)NCN4c3ccccc3)cc2-c2ccc(Cl)c(Cl)c2)cc(OC)c1OC	15.4%
COc1cccc(CCNC(C)Cc2ccc(OCCCCOc3ccccc3)cc2)c1 (stereo not given)	31%
N#Cc1c(F)cc(N2CCC(NCC[C@H](N)Cc3ccc(F)c(F)c3)CC2)cc1F	21.9%
CC(Cc1ccc(OC2CCCCC2)cc1)NCC(O)c1cccc(Cl)c1 (stereo not given)	21.7%
O=C(C=Cc1ccc(Br)cc1)NC1CCC(CN2CCC(c3c[nH]c4ccccc34)CC2)CC1 (stereo not given)	6.38%
COc1cccc(CN2CCC(CCOC(c3ccccc3)c3ccccc3)CC2)c1O	3.1%
CNCCN(C)C(=O)Oc1c(Br)c(C)nc(C)c1-c1ccc(Oc2ccc(OC(F)(F)F)cc2)cc1	12.4%
CC(Cc1ccc(OCCCCOc2ccccc2)cc1)NCCC1CCCN1C (stereo not given)	32.5%
O=C(c1cc(C(=O)NCc2ccc(Cl)cc2)c(=O)n(Cc2ccc(Cl)cc2)c1)c1cc(Cl)ccc1O	0%
CC(Cc1ccc(NC(=O)CCCc2ccccc2)cc1)NCCc1cccc(Cl)c1 (stereo not given)	4.29%
CC(Cc1ccc(OCCOc2ccccc2)cc1)NCC(O)c1cccc(Cl)c1 (stereo not given)	6.38%
CC(=O)Nc1ccc2[nH]cc(C3CCN(CC4CCN(C(=O)/C=C/c5ccc(Cl)c(Cl)c5)CC4)CC3)c2c1	1.46%
CC(Cc1ccc(Oc2ccccc2)cc1)NCC(O)c1cccc(C(F)(F)F)c1 (stereo not given)	4.96%
Cc1csc(-c2ccc3[nH]cc(C4=CCN(C)CC4)c3c2)n1	0%
CC[C@H]1CN2CC[C@H]1C[C@H]2[C@H](O)c1cc(-c2ccccc2C)nc2ccc(OC)cc12	5.44%
CC(Cc1ccc(OCCCCOc2ccccc2)cc1)NCCCn1ccnc1 (stereo not given)	32.6%
Fc1ccc(N(c2nc(-c3cc(F)cc(C(F)(F)F)c3)cs2)C2CCNCC2)cc1	17.1%
CC[C@H]1CN2CC[C@H]1C[C@H]2[C@H](O)c1cc(N2CCCC(CO)C2)nc2ccc(OC)cc12 (stereo not given in full)	0%
CN(C(=O)OCc1ccccc1)C1CCC(CCN2CCC3(CC2)C(=O)NCN3c2cccc(C(F)(F)F)c2)(c2ccccc2)CC1 (stereo not given)	8.63%
N[C@@H](CCN1CCC(c2cccc(O)c2)CC1)Cc1ccc(F)c(F)c1	12.1%
CC(Cc1ccc(NC(=O)[C@H](C)NCCc2cccc(Cl)c2)cc1)NCCc1cccc(Cl)c1 (stereo not given in full)	9.35%
COc1cccc(CC(C)NCC(O)c2cccc(Cl)c2)c1 (stereo not given)	1.44%
COc1cccc(C(=O)C2CC2CN2CC=C(c3c(C)[nH]c4ccccc34)CC2)c1 (stereo not given)	3.74%
